# Source: PubChem BioAssay
# The list is not random: actives were taken first. Their share in the collection is about 7.6%.
# Cav32 inh = inhibitors of human Cav3.2 T-type calcium channel; O95180; Cav3.2-expressing cells, Fluo-4 calcium fluorescence FDSS; active compounds read low; B-score at 10 µM; actives 4% (n = 100,000); AID 449739;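 active = single-dose well whose peak fluorescence ratio is a statistical outlier from its plate by either plate-standardised score or position-corrected B-score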
# Target sequence (O95180 whole entry, looked up): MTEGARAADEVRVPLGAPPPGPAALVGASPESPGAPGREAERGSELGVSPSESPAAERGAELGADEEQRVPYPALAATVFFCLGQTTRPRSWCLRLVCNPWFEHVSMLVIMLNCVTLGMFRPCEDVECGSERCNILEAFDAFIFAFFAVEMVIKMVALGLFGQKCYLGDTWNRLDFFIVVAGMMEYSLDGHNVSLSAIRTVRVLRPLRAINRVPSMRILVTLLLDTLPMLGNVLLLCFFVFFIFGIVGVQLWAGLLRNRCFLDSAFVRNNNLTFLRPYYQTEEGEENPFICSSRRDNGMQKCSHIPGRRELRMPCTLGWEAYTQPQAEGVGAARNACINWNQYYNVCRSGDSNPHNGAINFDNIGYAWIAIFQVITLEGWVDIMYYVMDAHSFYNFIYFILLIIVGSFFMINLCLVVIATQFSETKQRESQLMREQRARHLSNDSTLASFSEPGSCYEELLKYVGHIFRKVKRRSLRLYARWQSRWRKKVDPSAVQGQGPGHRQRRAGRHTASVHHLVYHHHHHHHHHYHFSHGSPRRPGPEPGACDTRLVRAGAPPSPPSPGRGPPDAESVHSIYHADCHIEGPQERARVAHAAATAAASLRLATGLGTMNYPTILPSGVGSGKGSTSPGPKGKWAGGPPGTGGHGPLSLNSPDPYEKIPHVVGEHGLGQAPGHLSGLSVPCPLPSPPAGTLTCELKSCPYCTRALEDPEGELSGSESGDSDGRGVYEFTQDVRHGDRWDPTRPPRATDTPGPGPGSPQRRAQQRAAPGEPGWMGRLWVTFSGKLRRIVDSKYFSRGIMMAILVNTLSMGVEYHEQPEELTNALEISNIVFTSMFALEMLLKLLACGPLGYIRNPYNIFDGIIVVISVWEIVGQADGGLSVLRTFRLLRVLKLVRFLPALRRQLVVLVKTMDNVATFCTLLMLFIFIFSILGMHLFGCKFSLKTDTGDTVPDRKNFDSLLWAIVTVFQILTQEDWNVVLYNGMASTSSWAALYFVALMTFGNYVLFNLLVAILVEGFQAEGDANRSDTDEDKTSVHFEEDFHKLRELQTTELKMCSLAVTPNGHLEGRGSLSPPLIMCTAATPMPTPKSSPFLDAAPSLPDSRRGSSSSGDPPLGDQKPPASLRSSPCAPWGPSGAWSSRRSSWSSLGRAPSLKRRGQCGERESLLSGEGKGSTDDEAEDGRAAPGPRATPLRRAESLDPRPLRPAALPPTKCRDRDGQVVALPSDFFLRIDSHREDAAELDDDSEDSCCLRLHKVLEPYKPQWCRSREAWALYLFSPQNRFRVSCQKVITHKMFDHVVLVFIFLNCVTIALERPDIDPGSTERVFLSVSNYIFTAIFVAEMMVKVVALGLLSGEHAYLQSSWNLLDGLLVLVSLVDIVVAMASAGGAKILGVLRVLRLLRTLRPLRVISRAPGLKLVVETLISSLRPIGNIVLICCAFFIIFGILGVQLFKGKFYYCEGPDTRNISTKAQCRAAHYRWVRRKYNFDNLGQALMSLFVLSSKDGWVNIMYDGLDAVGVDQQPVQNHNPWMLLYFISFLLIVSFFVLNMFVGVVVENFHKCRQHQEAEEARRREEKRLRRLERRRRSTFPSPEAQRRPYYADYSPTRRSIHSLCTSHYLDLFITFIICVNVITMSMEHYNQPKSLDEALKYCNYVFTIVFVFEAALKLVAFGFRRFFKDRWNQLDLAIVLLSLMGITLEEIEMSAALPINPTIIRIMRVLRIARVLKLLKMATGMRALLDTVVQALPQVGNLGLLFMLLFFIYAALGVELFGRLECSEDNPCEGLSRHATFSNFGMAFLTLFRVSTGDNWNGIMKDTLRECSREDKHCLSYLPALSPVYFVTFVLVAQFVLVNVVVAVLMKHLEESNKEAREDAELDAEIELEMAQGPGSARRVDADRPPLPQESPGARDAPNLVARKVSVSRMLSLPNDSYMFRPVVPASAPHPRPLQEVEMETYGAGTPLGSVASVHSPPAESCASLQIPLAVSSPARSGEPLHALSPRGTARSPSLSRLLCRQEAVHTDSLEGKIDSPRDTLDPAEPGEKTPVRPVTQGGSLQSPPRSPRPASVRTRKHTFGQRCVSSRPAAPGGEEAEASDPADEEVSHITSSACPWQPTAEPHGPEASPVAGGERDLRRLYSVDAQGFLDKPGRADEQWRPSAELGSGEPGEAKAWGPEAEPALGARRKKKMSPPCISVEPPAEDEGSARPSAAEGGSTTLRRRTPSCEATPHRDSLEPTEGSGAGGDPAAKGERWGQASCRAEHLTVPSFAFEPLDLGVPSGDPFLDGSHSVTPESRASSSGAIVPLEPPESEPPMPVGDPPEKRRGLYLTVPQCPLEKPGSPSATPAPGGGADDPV
# PLAP activator = human PLAP activation; P05187; purified PLAP enzyme, luminescent substrate read-out; active compounds read high; activation fold at 20 µM; actives 1.2% (n = 96,000); in the data active = activation fold above about 2
# M1 antagonist = antagonists of rat M1 muscarinic receptor; B-score at 10 µM; CHO-M1 cells, Fluo-4 calcium, ACh EC80 antagonist mode; active compounds read low; AID 628; actives 3.4% (n = 64,000); P08482;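 active = calcium fluorescence response, raw or row-and-column corrected B-score, differing from the plate sample mean either way at a set confidence level, mostly lower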
# M1 ag = activates the M1 muscarinic receptor; AID 626; CHO-M1 cells, Fluo-4 calcium fluorescence, agonist mode; active compounds read high; actives 3% (n = 64,000); B-score at 10 µM;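 active = fluorescence rise, raw or as B-score row- and column-corrected plate score, outside the 99.7% band of its plate's samples, either direction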
# M1 antag confirm = M1 muscarinic receptor (rat) antagonism, confirmed. actives 43% (n = 1,700). calcium response (max-min fluorescence) at 10 µM. shares compounds with M1 antagonist. CHO-M1 cells, Fluo-4 calcium, ACh EC80 antagonism; active compounds read low;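 active = calcium response below the same-plate mean of wells given acetylcholine alone at its 80%-effect dose, minus 3 SD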;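 note: raw fluorescence intensity difference in arbitrary instrument units and not normalized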
# mGluR4 antag = mGluR4 (human) activity, M1 antagonist secondary assay; shares compounds with M1 antagonist; CHO-mGluR4 calcium flux, Fluo-4 fluorescence, glutamate EC80; active compounds read low; fluorescence response (max-min) at 10 µM; actives 0.9% (n = 1,700); AID 678;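 active = fluorescence response below the plate's average for near-maximal glutamate wells, less 3 SD of those wells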;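 note: raw unnormalized fluorescence span taken in the window right after glutamate addition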
# Starred values were filed as active, the others as inactive; x = no result given.
SMILES,Cav32 inh,PLAP activator,M1 antagonist,M1 ag,M1 antag confirm,mGluR4 antag
Cc1cccc(S(=O)(=O)C(C#N)c2nc3ccccc3nc2N2CCOCC2)c1 (stereo not drawn),-1.9,1.1,0.14,-0.82,x,x
C[C@@H]1CCC[C@H](C)N1NC(=O)c1ccc(Cl)c(S(N)(=O)=O)c1,-3.7,x,0.075,1.2,x,x
COC(=O)c1ccccc1NC(=O)N1CCN(C(=O)c2ccco2)CC1,x,1.3,-0.51,0.57,x,x
CN(C)S(=O)(=O)N(CC(=O)N(Cc1ccccc1)Cc1ccccc1)c1ccccc1,-2.9,1.6,x,x,x,x
Cn1c(COc2ccccc2)nnc1SCc1nc2ccccc2[nH]1,0.18,1.7,0.64,-0.5,x,x
Cc1cc(C(=O)CSc2nnnn2C)c(C)n1CCc1ccc(F)cc1,0.3,0.4,-2.1*,-0.92,644,231
Clc1ccc(-n2nnnc2-c2ccccc2)cc1Cl,-1.2,0.7,-2.6*,0.35,516,250
Cn1c(NCc2cc(Br)ccc2O)nc2ccccc21,-0.8,1.2,0.42,-0.29,x,x
Clc1ccc(NC2=NCCCCC2)cc1,0.48,0.9,-0.00056,0.37,x,x
Cc1nnc(NC(=O)c2oc3c(ccc4ccccc43)c2C)s1,-0.66,1.2,x,x,x,x
NC(=O)CC(NC(=O)c1cccc(Br)c1)c1ccc(N2CCC(N3CCCC3)CC2)c([N+](=O)[O-])c1 (stereo not drawn),-0.29,x,x,x,x,x
Cc1cc(/C=N/n2cnnc2)c(C)n1-c1ccc(OCc2ccc(F)cc2)cc1,x,1,-2.4*,0.4,503*,247
COC(=O)C1CSC(C(=O)OC)N1C(=O)CN1CC(C)OC(C)C1 (stereo not drawn),-0.1,1,x,x,x,x
Cc1ccc(C(=O)Nc2ccon2)cc1S(=O)(=O)N1CCCC1,0.14,0.8,x,x,x,x
O=C(NCc1ccccn1)C1CCC(=O)N1C1CCCCC1 (stereo not drawn),-0.021,1.2,x,x,x,x
CCCCn1c(=O)[nH]c2ccccc21,0.46,0.8,-2.4*,-2.2,674,225
Cn1c(SCCN2CCCCC2)nnc1-c1ccccc1Br,0.38,1,-2*,1,561*,249
CCCn1c2c(c(O)c(C(=O)Nc3ncccc3C)c1=O)CCCC2,-1.8,1.2,-2.3*,-1.1,421*,208
CC(C)(C)P(=O)(CO)c1ccccc1 (stereo not drawn),0.66,1.1,-2.5*,-0.38,508,195
CCOC(=O)c1c(C)[nH]c(C)c1C(=O)COC(=O)c1ccc(Cl)c(S(=O)(=O)NCc2ccccc2)c1,-4.1,1.4,x,x,x,x
O=C(NCc1ccccc1Cl)c1ccc(Cn2cc(C(F)(F)F)ccc2=O)cc1,-0.93,1.1,x,x,x,x
Cc1ccc(-n2c(C)cc(C(=O)CSc3nncs3)c2C)cc1,-1.9,1.6,-2,1.5,x,x
N#CC1=C(N)SC(N)=C(C#N)C1CCc1ccccc1,-2.3,1.2,-4.6*,1.2,683,260
O=C(C1CCN(S(=O)(=O)c2cccc3cccnc23)CC1)N1CCN(c2ccccn2)CC1,x,1.3,-1.1,3.6,x,x
Cc1cccn2c(=O)c3cc(C(=O)NCc4ccccc4)c(=N)n(CCCN4CCOCC4)c3nc12,x,x,-3.3*,1.1,337*,195
SMILES,Cav32 inh,PLAP activator,M1 antagonist,M1 ag,M1 antag confirm,mGluR4 antag
Cc1ccc(S(=O)(=O)NCCCC(=O)C=[N+]=[N-])cc1,-0.4,1.1,-3.3*,-0.66,610,240
CC(=O)Nc1nc(N2C(=O)c3ccccc3C2=O)n(-c2ccccc2)n1,x,1.5,0.34,0.59,x,x
CCOc1nc(SCCOc2ccccc2)nc(N(C)C)n1,-3,1.1,0.035,-0.14,x,x
COc1ccc(-n2c(SCC(=O)NCC3CCCO3)nc3ccccc32)cc1 (stereo not drawn),-0.54,1.7,x,x,x,x
O=C(c1cc(-c2ccco2)on1)N1CCN(C(c2ccccc2)c2ccccc2)CC1,-4.9,1.2,-2.7*,-1.5,458,170
C/C(=N\NC(=O)C1CCCN(S(=O)(=O)c2ccccc2)C1)c1cccnc1 (stereo not drawn),1.8,0.9,x,x,x,x
Cc1cc(C)nc(NC2=NCCN2C(=O)Nc2ccc(Cl)c(Cl)c2)n1,x,x,-4.1*,-0.73,475,217
CCOC(=O)C1CCCN(c2c(N3CCc4ccccc4C3)c(=O)c2=O)C1 (stereo not drawn),x,0.9,0.92,-0.057,x,x
Cc1ccc(-n2c3c(c(=O)[nH]c2=O)C(C(F)(F)F)(C(F)(F)F)NC(=O)N3)cc1,1.3,1.1,x,x,x,x
CCN(c1ccc2c(c1)OCO2)S(=O)(=O)c1cc(Br)cc2c1N(C(C)=O)CC2,0.64,1.1,x,x,x,x
CN1C(=O)C2ON(c3ccccc3)C(c3cccs3)C2C1=O (stereo not drawn),0.18,0.9,-2.7*,-0.021,575,224
CCCC(C)c1nnc(NC(=O)C2CCCO2)s1 (stereo not drawn),0.015,1.2,-3.5*,0.73,198*,246
Cc1cccn2c(=O)c3cc(C(N)=S)c(=N)n(CCCOC(C)C)c3nc12,-1.1,1.3,-3.3*,2,560,211
CCOCCCn1c(=N)c(C(N)=S)cc2c(=O)n3cccc(C)c3nc21,x,1.3,-4.1*,-0.74,516,248
COc1ccc(C(=O)CSc2nnc(Cn3cnc4ccccc43)o2)cc1,0.25,1.1,-2.2*,2,532*,253
CC(CCN(C)C)OC(=O)c1ccc(C(C)c2ccccc2)o1 (stereo not drawn),0.17,1.6,-4.4*,0.25,349*,223
O=C(NCc1ccco1)c1cccc(NC(=O)c2ccccc2)c1,0.69,0.8,0.0095,0.15,x,x
Cc1cc(C(=O)CSc2nncs2)c(C)n1-c1c(C)n(C)n(-c2ccccc2)c1=O,0.35,1.4,-9.1*,-2.4,215*,195
O=C(CCS(=O)(=O)c1cccc2nsnc12)N1CCN(Cc2ccc3c(c2)OCO3)CC1,0.53,1.6,-2.5*,-0.51,473,221
Cc1cc(C)n(-c2ccc(C(=O)OCC(=O)N(CC(C)C)C3CCS(=O)(=O)C3)cc2)n1 (stereo not drawn),-0.3,1.2,-2.5*,-1.7,595,220
CN1C(=O)C2(N=c3ccccc3=N2)c2ccccc21,1,0.8,0.0073,2.4,x,x
CCOC(=O)Cn1c(=N)n(CCOc2cccc(C)c2)c2ccccc21,-0.97,0.8,-0.8*,-1.5,603,229
Cc1ccc2c(CC(=O)OCn3nnc4ccccc4c3=O)coc2c1,-1,0.9,-4.9*,-0.58,323*,232
CC1(c2nnc(Cc3ccccc3)o2)CC(c2c(Cl)cccc2Cl)=NO1 (stereo not drawn),-0.73,x,x,x,x,x
COC(=O)N1CC(c2ccccc2)CC1=O (stereo not drawn),0.11,0.7,-2.3*,-0.031,694,253
COC(=O)c1cc2n(n1)CCN(Cc1ccc(F)cc1)C2=O,-0.7,1.2,x,x,x,x
CCCc1cc(=O)[nH]c(SCC(=O)c2cc(C)n(CCOC)c2C)n1,-0.16,1.2,-3.6*,0.082,537,198
CCOC(=O)Cc1csc(NC(=O)c2cnc3scc(C)n3c2=O)n1,-0.38,x,0.039,-0.36,x,x
COc1ccccc1C(=O)N1CCNC(=O)C1CC(=O)Nc1cccc(C)c1 (stereo not drawn),-0.083,1.1,x,x,x,x
